Active and inactive are the calls of the source. No rule for the calls is given here.
molecular target: Pantothenate synthetase (Mycobacterium tuberculosis (strain ATCC 25618 / H37Rv)) (UniProt P9WIL5); experiment: Recombinant Mtb pantothenate synthetase (PanC) inhibitors, coupled enzyme, confirmatory (AID 375); conditions: coupled enzyme assay; at 10 µM, stronger effect = higher value;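 also: 0% = full reaction with vehicle and 100% = no enzyme background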
Sequence (P9WIL5 whole entry, looked up): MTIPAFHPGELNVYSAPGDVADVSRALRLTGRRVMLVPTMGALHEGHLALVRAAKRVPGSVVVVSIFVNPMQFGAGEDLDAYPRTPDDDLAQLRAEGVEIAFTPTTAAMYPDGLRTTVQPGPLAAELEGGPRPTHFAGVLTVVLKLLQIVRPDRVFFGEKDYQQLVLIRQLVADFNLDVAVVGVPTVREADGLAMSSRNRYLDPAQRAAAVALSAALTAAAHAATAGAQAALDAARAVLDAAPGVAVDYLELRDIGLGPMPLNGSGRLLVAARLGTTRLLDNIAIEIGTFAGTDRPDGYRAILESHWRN

Structure (SMILES)	inhibition
c1cc2c(cc1C1=Nn3c(nnc3C3CCCCC3)SC1)OCO2	0% (inactive)
Cc1ccc(S(=O)(=O)N2CCN(C(=O)N3CCOCC3)C2c2ccc(N(C)C)cc2)cc1 (stereo not given)	0% (inactive)
CCN(CC)S(=O)(=O)c1ccc(F)c(C(=O)NCCC(C)C)c1	2% (inactive)
Cn1c(NC(=O)c2cccc(Cn3cc(Cl)cn3)c2)nc2ccccc21	8% (inactive)
Cc1oc2cc3c(C(=O)OCCN(C)C)c(C)oc3cc2c1C(=O)OCCN(C)C	0% (inactive)
COc1ccc2c(c1)[nH]c1c(=O)n(CCN(C)C)cnc12	0% (inactive)
Cc1cc(C)c2nc(C(F)(F)F)nc(NCCCN3CCCC3=O)c2c1	0% (inactive)
COc1ccc(C(=O)NCc2nc3ccccc3[nH]2)cc1OC	5% (inactive)
O=C(Nc1ccc(Cc2ccc(NC(=O)N3CCOCC3)cc2)cc1)N1CCOCC1	2% (inactive)
CC(C)Nc1ncnc2c1cnn2-c1ccccc1	0% (inactive)
COc1ccccc1N1CCN(C(=O)CCNS(=O)(=O)c2ccc3c(c2)CCC(=O)N3)CC1	0% (inactive)
COc1ccc(Br)cc1S(=O)(=O)N1CC(C)OC(C)C1 (stereo not given)	7% (inactive)
Cn1c2ccccc2c2c(C(=O)NCCCN3CCCC3=O)cn(C3CCCCC3)c(=O)c21	8% (inactive)
O=C(NCc1cccnc1)C1c2ccccc2C(=O)N1Cc1ccco1 (stereo not given)	1% (inactive)
COc1ccc(CC(=O)OCC(=O)NC(=O)NC2CCCCC2)cc1	7% (inactive)
CN(C)c1nc(N)nc(CSc2nnnn2-c2cccc3ccccc23)n1	0% (inactive)
Cc1cc(Cl)ccc1OCCCC(=O)NO	0% (inactive)
Cc1ccc(OCCN2CCN(C(=O)CCC(=O)Nc3nnc(C)s3)CC2)cc1	1% (inactive)
[N-]=[N+]=CC(=O)CC(c1ccccc1)N1C(=O)c2ccccc2C1=O (stereo not given)	0% (inactive)
O=C(CSc1nc2ccccc2[nH]1)N1CCCCC1	0% (inactive)

Structure (SMILES)	inhibition
Cc1ccc(S(=O)(=O)Nc2cc(C(=O)O)ccc2N2CCCCC2)cc1	0% (inactive)
Cc1nc2nc(Cc3ccccc3)[nH]n2c(=O)c1Cc1ccccc1	5% (inactive)
CCOc1ccc2[nH]cc(C(=O)N3CCN(CC)CC3)c(=O)c2c1	0% (inactive)
Cc1ccc(-c2nc3ncccc3o2)cc1NC(=O)c1ccco1	0% (inactive)
COc1cc(-c2noc(-c3cccc(Cl)c3)n2)cc(OC)c1OC	0% (inactive)
O=S(=O)(c1ccc2nc(Cc3cccc(C(F)(F)F)c3)[nH]c2c1)N1CCOCC1	0% (inactive)
COc1ccc2c(c1)c(CC(=O)OCC(=O)O)c(C)n2C(=O)c1ccc(Cl)cc1	0% (inactive)
CCOC(=O)c1[nH]c(C)c(C(=O)N(C)C)c1C	0% (inactive)
O=C(c1ccco1)N1CCN(C(=O)C2CCN(S(=O)(=O)c3cccc4nsnc34)CC2)CC1	10% (inactive)
Cc1cc(NC(=O)CSc2nccn2-c2ccc(F)cc2)no1	5% (inactive)
COc1cc2c(cc1OC)CN(C(=O)CSc1nnc3scc(-c4ccccc4)n13)CC2	0% (inactive)
CCn1cc(SCC(=O)Nc2cc(C)on2)c2ccccc21	0% (inactive)
Cn1cnc(S(=O)(=O)NCc2cccs2)c1	0% (inactive)
CCC1CCCCN1CCCNC(=O)CC1Oc2ccc(C)cc2NC1=O (stereo not given)	0% (inactive)
O=C(NCc1ccco1)C(c1ccco1)N(C(=O)Cn1nnc2ccccc21)c1ccc2c(c1)CCC2 (stereo not given)	0% (inactive)
CC(=O)Nc1ccc(Cc2ccncc2)cc1	0% (inactive)
Cc1ccc(S(=O)(=O)N2CCCC2C(=O)OCc2nc3ccccc3s2)cc1 (stereo not given)	0% (inactive)
O=C(O)c1ccc(CSc2ncn[nH]2)cc1	1% (inactive)
c1ccc(Cn2ncc3c2ncn2c(-c4ccncc4)nnc32)cc1	0% (inactive)
COc1ccc(C(=O)N(CCN2CCOCC2)CC(=O)NC2CCCC2)cc1OC	1% (inactive)
